Values joined by “and” are separate entries in the source; they are usually repeats but may differ in a detail not shown here. Equal entries are not always repeated. Results filed as inconclusive are left out. A structure can be active in one record and inactive in another. Active and inactive are the calls of the source. Rule for the calls: active = hit-call score of the fitted dose curve at least 0.9, where 1 is the maximum; inconclusive = response in the unintended direction; inactive = score below 0.9.
tested on: not listed separately; assay: ATG_M_06_TRANS: Attagene TRANS-FACTORIAL HepG2 Assay for M06 Transcription Factor (Internal Marker) (AID 2282983); conditions: HepG2 Attagene TRANS M06 internal marker reporter;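 note: reporter transcript level by RT-PCR then capillary electrophoresis fluorescence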
Outline: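 mRNA levels of a reporter transcript, quantified as FAM fluorescence on capillary electrophoresis, served as readout. HepG2 cells expressing exogenous GAL4-chimera reporter constructs were exposed for 24 h. Gain of signal over DMSO was evaluated.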

| SMILES | outcome |
| --- | --- |
| C[C@]12CCC(=O)C=C1CC[C@@H]1[C@@H]2CC[C@@]2(C)[C@H]1CC[C@]2(C)O | inactive |
| Cc1ccccc1CO[C@@H]1C[C@@]2(C(C)C)CC[C@]1(C)O2 | inactive |
| CCC(C)c1cc([N+](=O)[O-])cc([N+](=O)[O-])c1O (stereo not given) | inactive |
| c1cc2ccc3cccc4ccc(c1)c2c34 | inactive |
| CCC(=O)O[C@H]1CC[C@H]2[C@@H]3CCC4=CC(=O)CC[C@]4(C)[C@H]3CC[C@]12C | inactive |
| CC(C)(c1ccccc1)c1ccc(O)cc1 | inactive |
| ClC(Cl)=C(c1ccc(Cl)cc1)c1ccc(Cl)cc1 | inactive |
| O=C(O)C(F)(F)C(F)(F)C(F)(F)C(F)(F)C(F)(F)C(F)(F)C(F)(F)C(F)(F)C(F)(F)F | inactive |
| Oc1c(Cl)c(Cl)c(Cl)c(Cl)c1Cl | inactive |
| Clc1ccc(C(c2ccccc2Cl)C(Cl)(Cl)Cl)cc1 (stereo not given) | inactive |
| Cc1ccccc1[N+](=O)[O-] | inactive |
| CCOC(=O)C(O)(c1ccc(Cl)cc1)c1ccc(Cl)cc1 | inactive |
| Sc1ccccc1 | inactive |
| Clc1ccc(Cl)cc1 | inactive |
| CN(C)CCO | inactive |
| Cc1cc(-c2ccc(N)c(C)c2)ccc1N | inactive |
| CCCCCCCCCc1ccc(O)cc1 | inactive |
| CC(C)(O)C(=O)Nc1ccc([N+](=O)[O-])c(C(F)(F)F)c1 | inactive |
| CCOP(=S)(OCC)SCSC(C)(C)C | inactive |
| O=C(O)C(F)(F)C(F)(F)C(F)(F)C(F)(F)C(F)(F)C(F)(F)C(F)(F)C(F)(F)F | inactive |
| CC(c1ccc(O)cc1)(c1ccc(O)cc1)c1ccc(O)cc1 | inactive |
| COc1ccc(O)c(C(C)(C)C)c1 | inactive |
| Oc1ccc(C(c2ccc(O)cc2)(C(F)(F)F)C(F)(F)F)cc1 | inactive |
| CCNc1nc(NC(C)C)nc(SC)n1 | inactive |
| O=S(=O)(O)C(F)(F)C(F)(F)C(F)(F)C(F)(F)C(F)(F)C(F)(F)F | inactive |
| Nc1ccc(-c2ccc(N)cc2)cc1 | inactive |

tested on: not listed separately; assay: ATG_M_32_TRANS: Attagene TRANS-FACTORIAL HepG2 Assay for M32 Transcription Factor (Internal Marker) (AID 2282984); conditions: HepG2 Attagene TRANS M32 internal marker reporter;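 note: transcript level of a background control reporter unit measured by RT-PCR and capillary electrophoresis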
Outline: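 Internal background reporter in transfected HepG2: after 24 h chemical exposure, RNA reverse-transcribed, reporter cDNA amplified, fluorescently labelled and HpaI-cut, then sized by capillary electrophoresis. Gain of signal fitted against DMSO control.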

| SMILES | outcome |
| --- | --- |
| C[C@]12CCC(=O)C=C1CC[C@@H]1[C@@H]2CC[C@@]2(C)[C@H]1CC[C@]2(C)O | inactive |
| CCC(=O)O[C@H]1CC[C@H]2[C@@H]3CCC4=CC(=O)CC[C@]4(C)[C@H]3CC[C@]12C | inactive |
| CCOP(=S)(OCC)SCSC(C)(C)C | inactive |
| CC(c1ccc(O)cc1)(c1ccc(O)cc1)c1ccc(O)cc1 | inactive |

target: Nuclear receptor subfamily 4 group A member 2 (Homo sapiens) (UniProt P43354); assay: ATG_NURR1_TRANS: Attagene TRANS-FACTORIAL HepG2 Assay for human Nuclear Receptor Related Protein 1 (NURR1) (AID 2282985); conditions: HepG2 Attagene TRANS reporter, mRNA readout
Sequence (P43354 whole entry, looked up, the tested form may be a part): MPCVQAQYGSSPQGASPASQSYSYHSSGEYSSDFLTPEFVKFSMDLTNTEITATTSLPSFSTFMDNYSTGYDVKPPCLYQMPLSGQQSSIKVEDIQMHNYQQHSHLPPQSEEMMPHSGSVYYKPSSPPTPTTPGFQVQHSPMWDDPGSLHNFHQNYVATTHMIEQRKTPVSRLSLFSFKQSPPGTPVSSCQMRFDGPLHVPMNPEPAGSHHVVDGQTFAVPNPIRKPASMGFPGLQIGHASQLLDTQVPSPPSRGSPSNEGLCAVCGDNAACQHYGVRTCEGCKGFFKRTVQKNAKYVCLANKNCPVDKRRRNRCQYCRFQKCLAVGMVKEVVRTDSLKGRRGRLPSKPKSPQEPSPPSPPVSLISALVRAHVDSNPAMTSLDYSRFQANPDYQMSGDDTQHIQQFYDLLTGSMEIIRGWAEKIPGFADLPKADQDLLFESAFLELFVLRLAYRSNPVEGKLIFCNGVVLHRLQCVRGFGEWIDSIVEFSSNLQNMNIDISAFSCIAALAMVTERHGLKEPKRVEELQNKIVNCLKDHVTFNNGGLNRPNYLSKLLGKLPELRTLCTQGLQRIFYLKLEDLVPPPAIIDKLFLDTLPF
Outline: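 Reporter transcript induction, measured by RT-PCR with fluorescent labelling, HpaI digestion and capillary electrophoresis, after 24 hr dosing of human HepG2 cells transiently expressing an exogenous NR-Gal4 fusion with GAL4-UAS-driven reporters; DMSO as baseline.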

| SMILES | outcome | AC50 |
| --- | --- | --- |
| C[C@]12CCC(=O)C=C1CC[C@@H]1[C@@H]2CC[C@@]2(C)[C@H]1CC[C@]2(C)O | inactive | – |
| Cc1ccccc1CO[C@@H]1C[C@@]2(C(C)C)CC[C@]1(C)O2 | inactive | – |
| c1cc2ccc3cccc4ccc(c1)c2c34 | inactive | – |
| CCC(=O)O[C@H]1CC[C@H]2[C@@H]3CCC4=CC(=O)CC[C@]4(C)[C@H]3CC[C@]12C | inactive | – |
| CC(C)(c1ccccc1)c1ccc(O)cc1 | inactive | – |
| ClC(Cl)=C(c1ccc(Cl)cc1)c1ccc(Cl)cc1 | inactive | – |
| O=C(O)C(F)(F)C(F)(F)C(F)(F)C(F)(F)C(F)(F)C(F)(F)C(F)(F)C(F)(F)C(F)(F)F | inactive | 12.9 µM (active) |
| CO/C=C(/C(=O)OC)c1ccccc1COc1cccc(C(F)(F)F)n1 | – | 29.3 µM (active) |
| OCC(O)CO | inactive | – |
| Oc1c(Cl)c(Cl)c(Cl)c(Cl)c1Cl | inactive | – |
| Clc1ccc(C(c2ccccc2Cl)C(Cl)(Cl)Cl)cc1 (stereo not given) | inactive | – |
| Sc1ccccc1 | inactive | – |
| Clc1ccc(Cl)cc1 | inactive | – |
| CN(C)CCO | inactive | – |
| Cc1cc(-c2ccc(N)c(C)c2)ccc1N | inactive | – |
| CCCCCCCCCc1ccc(O)cc1 | inactive | – |
| CC(C)C(=O)OCC(C)(C)C(OC(=O)C(C)C)C(C)C (stereo not given) | inactive | – |
| CC(C)(O)C(=O)Nc1ccc([N+](=O)[O-])c(C(F)(F)F)c1 | inactive | – |
| CCOP(=S)(OCC)SCSC(C)(C)C | inactive | – |
| O=C(O)C(F)(F)C(F)(F)C(F)(F)C(F)(F)C(F)(F)C(F)(F)C(F)(F)C(F)(F)F | – | 38.9 µM (active) and 39.4 µM (active) |
| Oc1ccc(C(c2ccc(O)cc2)(C(F)(F)F)C(F)(F)F)cc1 | inactive | 11.1 µM (active) |
| O=S(=O)(O)C(F)(F)C(F)(F)C(F)(F)C(F)(F)C(F)(F)C(F)(F)F | inactive | – |
| ClC1=C(Cl)[C@]2(Cl)[C@@H]3[C@H]4C[C@H]([C@@H]5O[C@H]45)[C@@H]3[C@@]1(Cl)C2(Cl)Cl | inactive | – |
